Bioassay records as filed in PubChem BioAssay.
NTR1 agonist: agonists of human neurotensin receptor NTR1 | NTR1-U2OS beta-arrestin-GFP spot imaging, agonist mode | activation, % at 20 µM | 0.17% of 330,000 active | AID 493036;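 active = activation at or above 40% of the spot to cytoplasm intensity ratio, with at least 20 cells analyzed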;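 also: 0% = DMSO without peptide and 100% = 100 nM NTR1 peptide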
ALR H2O2 inh: blocks human ALR sulfhydryl oxidase activity; inhibition, % (test concentration not listed); P55789; 3.8% of 290,000 active; AID 485317; purified ALR, DTT oxidation, H2O2 HRP-luminol luminescence;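 active = mean replicate inhibition above about 79%, with every replicate also reaching it, limit read from the data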
Target sequence (P55789 whole entry, looked up): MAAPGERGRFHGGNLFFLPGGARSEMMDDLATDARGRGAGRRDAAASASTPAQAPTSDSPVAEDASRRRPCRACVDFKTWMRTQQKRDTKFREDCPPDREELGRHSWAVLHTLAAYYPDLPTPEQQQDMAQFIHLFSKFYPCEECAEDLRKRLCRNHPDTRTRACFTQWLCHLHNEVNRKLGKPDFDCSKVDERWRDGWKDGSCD
H9c2 protect: protects H9c2 cardiomyocytes from peroxide injury; H2O2 injury protection, ATPLite, 2 h; protection from H2O2 cell death, % at 20 µM; 0.63% of 360,000 active; AID 588492;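 active = compounds giving at least 50% protection of heart cells from peroxide-induced death in the single-dose screen, raw or plate-pattern-corrected value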;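 also: 0% = DMSO wells with peroxide and 100% = DMSO wells without peroxide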
SUMO HTRF inh: blocks human SUMOylation mediated by UBC9; AID 2006; P63279; HTRF SUMOylation assay, SAE1/SAE2 + UBC9, in vitro; 0.36% of 290,000 active; inhibition, % at 35 µM; in the data active = inhibition above about 50%, passing the limit was not always enough
Target sequence (P63279 whole entry, looked up): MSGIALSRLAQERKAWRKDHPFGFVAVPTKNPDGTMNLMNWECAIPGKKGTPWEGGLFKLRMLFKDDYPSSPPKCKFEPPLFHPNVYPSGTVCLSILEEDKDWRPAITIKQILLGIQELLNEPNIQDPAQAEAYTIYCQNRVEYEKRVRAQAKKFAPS
* = called active by the depositor; / = no result shown. Only some compounds are listed: those with a hit (about 3.9% of all), similar ones and a draw of the others.

SMILES	NTR1 agonist	ALR H2O2 inh	H9c2 protect	SUMO HTRF inh
COc1ccc(C(=O)c2ccc(Cl)cc2)cc1	2	/	-7	15
Cc1c(CCC(=O)N[C@@H](C)C(=O)O)c(=O)oc2c(C)c3oc4c(c3cc12)CCCC4	-1	97*	-2	18
CC(=O)C(Sc1nnnn1-c1ccccc1)C(C)=O	0	4	1	27
O=C1NCCCC1C(=O)N/N=C/c1ccccc1[N+](=O)[O-] (stereo not given)	0	/	-1	9
COCCCn1c(C(=O)N2CCOCC2)cc2c(=O)n3ccccc3nc21	-1	-4	1	52*
CCOC(=O)/C(C#N)=C\C=C1C=CN(C)C=C1	-2	99*	-16	-30
O=C(O)C(Cc1ccccc1)N1C(=O)/C(=C/C=C/c2ccco2)SC1=S (stereo not given)	/	/	8	73*
CCc1nn(CC(=O)NCCCN2CCc3ccccc3C2)c(=O)c2cc3sccc3n12	7	95*	45	5
Cn1cc(CN(CCCN2CCOCC2)C(=S)Nc2cccc(Cl)c2)c2ccccc21	2	-4	19	-23
COc1ccc(C=C(c2ccc(OC)cc2)c2ccc(OC)cc2)cc1	1	-4	27	1
CCOC(=O)N/N=C/c1ccc(OCCSc2ccc(Cl)cc2)c(OCC)c1	12	-16	2	2
O=C(Nc1ccc2snnc2c1)N1CCSCC1	1	93*	6	2
CCCNC(=O)c1ccc2c(=O)c(O)c(-c3ccsc3)[nH]c2c1	2	34	51*	53*
COc1ccc(NC2CCCN(C(=O)CSc3ccccc3)C2)cc1 (stereo not given)	0	99*	-2	9
O=C(Nc1cccc([N+](=O)[O-])c1)c1cnccn1	0	-3	-1	9
COC(=O)c1[nH]c2ccccc2c1NC(=O)CN1CCCCCC1	0	3	-4	-4
O=C(CSc1nc2ccccc2s1)Nc1ccc(Cl)c(C(=O)O)c1	1	99*	-1	-3
CCN(CC)C(=O)NCc1c(C)cc(C)cc1C	1	0	14	-6
CCOc1cc(CNc2ccc3c(c2)CCC3)ccc1O	0	-11	-9	20
CNC(=O)c1c(NC(=O)c2cccc(C)c2)sc2c1CCC2	10	95*	12	7
Cc1cc(Nc2ccc(Cl)cc2)n(-c2cccc(Cl)c2)n1	3	51	-10	13
O=C(CSc1nc2ccccc2c(=O)[nH]1)c1cccs1	-2	15	33	17
CC1(C)CC(=O)C2=C(C1)Nc1ccccc1NC2c1ccc2c(c1)OCO2 (stereo not given)	1	99*	-1	23
Nc1ccccc1OCCOCCOc1ccccc1N	-3	98*	2	16
C(=N\N1CCOCC1)/c1nc(-c2ccccc2)n2ccccc12	-1	96*	12	22
SMILES	NTR1 agonist	ALR H2O2 inh	H9c2 protect	SUMO HTRF inh
O=C(NC(O)C(=O)c1ccccc1)c1cccs1 (stereo not given)	3	91*	6	5
CC(=O)Nc1cccc(-c2csc(NCc3ccccc3)n2)c1	2	67	-9	-3
O=C(/C=C/c1cc([N+](=O)[O-])ccc1OC(F)F)Nc1ccc(OC(F)F)cc1	2	-4	-3	19
Clc1cccc(CNCCNCc2cccc(Cl)c2)c1	-1	-2	3	22
O=S(=O)(c1ccc(NC(=S)N/N=C/c2ccc(O)c(O)c2)cc1)N1CCOCC1	0	99*	6	15
CCOc1cc(/C=C2/NC(=O)NC2=O)cc([N+](=O)[O-])c1O	1	94*	9	-8
Oc1ccccc1-c1cc(-c2ccccc2Cl)[nH]n1	18	89*	-16	-14
NC(=O)c1nsc(C(=O)N(CCc2ccccc2)C(C(=O)NC2CCCC2)c2ccco2)c1N (stereo not given)	6	-4	78*	15
Cc1ccc(C(=O)OCc2nnc(-c3ccccc3)o2)s1	2	0	-4	/
COc1ccccc1OCC(=O)Nc1ccc(-c2nnc(-c3ccco3)o2)cc1	1	-14	0	27
COc1ccc(/C=C(/C#N)C(=O)Nc2ccc(O)cc2)cc1C(=O)O	1	99*	4	5
COc1ccc(-c2cc(C(=O)N3CCN(c4ccccc4)CC3)c3ccccc3n2)cc1OC	5	/	54*	15
Cc1ccc(CN2C(=O)S/C(=C\c3ccccc3OCC(=O)O)C2=O)cc1	0	97*	1	25
O=C(O)c1[nH]c2ccccc2c1-c1ccccc1	-1	98*	10	13
O=S(=O)(c1ccc(Cl)c(NC(=S)N/N=C/c2ccc(O)cc2)c1)N1CCOCC1	14	99*	-9	-1
CCc1ccc(N(CC)C(=O)Cc2c(C(=O)O)n(C)c3ccccc23)cc1	0	-1	5	2
COc1cccc(CN(C)C(=O)C(Cc2ccccc2)NC(=O)c2ccccc2)c1OC (stereo not given)	0	-15	57*	/
Cc1ccc(/C(O)=C/c2nc3ccccc3oc2=O)cc1	2	-1	-15	19
Cc1nc2ccccn2c1-c1csc(NCc2ccco2)n1	2	/	-18	23
O=C(O)c1cccc2c3c([nH]c12)CCCC3	1	87*	2	18
CCN(CC)c1ccc(CNc2ccc(Br)cn2)cc1	0	/	-11	3
Cc1ccc(N/N=C(\C#N)C(=N)N2CCCCCC2)cc1	4	2	-23	-7
CN(C)CCCN(Cc1ccccc1)C(=S)NCc1ccccc1	3	-1	9	-3
O=C(NCSc1ccncn1)c1ccccc1	-1	99*	5	-19
O=C(CSc1nc2ccccc2o1)Nc1nc(-c2ccccc2)cs1	3	99*	-1	-36
SMILES	NTR1 agonist	ALR H2O2 inh	H9c2 protect	SUMO HTRF inh
COc1cc(CNc2ccc3c(c2)OCCO3)ccc1OCC(N)=O	4	99*	1	-16
COc1ccc(-n2cnc3cc(NCc4cccs4)ccc32)cc1	2	95*	10	-5
CCc1ccc(-c2nc(CS(=O)CC(=O)NCCCN3CCC(C)CC3)c(C)o2)cc1 (stereo not given)	2	98*	1	-2
Cc1cc(Nc2ccccc2C(=O)O)n(-c2cccc(Cl)c2)n1	-1	98*	3	22
CCN(CCCNC(=O)CCc1nc(-c2ccc(OC)cc2)no1)c1cccc(C)c1	2	87*	-17	-8
CCC(NC(=S)NC1CCCCC1)c1ccccc1 (stereo not given)	2	-12	-3	12
O=c1[nH]c(/C=C\c2cccc(Cl)c2)nc(O)c1[N+](=O)[O-]	0	98*	-1	9
COCC(=O)N(C)C[C@H]1N[C@@](Cc2ccccc2)(C(=O)OC)[C@H]2C(=O)N(Cc3ccccc3)C(=O)[C@@H]12	-2	0	8	/
COc1ccc(NC(=O)c2cc(-c3cc(OC)c(OC)c(OC)c3)nc3ccccc23)cc1OC	6	-2	63*	-6
C=CCn1c(=O)c(C(=O)Nc2ccccc2OC)c(O)c2ccccc21	/	/	/	16
